The values below come from publication PMC7862700, “An all-to-all approach to the identification of sequence-specific readers for epigenetic DNA modifications on cytosine”.

Holding throughout (assay): DAPPL (digital affinity profiling via proximity ligation, sequencing); 10 mM Tris-HCl pH 7.5, 50 mM NaCl, 1 mM DTT, 4% glycerol, room temperature, 30 min; GST-TFs on glutathione beads, 16-mer random dsDNA library, 0.1% formaldehyde crosslink after washing; high values mean tight binding
Holding throughout (details): protein: recombinant; tags: N-terminal GST; dsDNA, one strand shown

Assay [1] addresses T1, ERF (Homo sapiens, UniProt P50548 1-548).
T1 sequence: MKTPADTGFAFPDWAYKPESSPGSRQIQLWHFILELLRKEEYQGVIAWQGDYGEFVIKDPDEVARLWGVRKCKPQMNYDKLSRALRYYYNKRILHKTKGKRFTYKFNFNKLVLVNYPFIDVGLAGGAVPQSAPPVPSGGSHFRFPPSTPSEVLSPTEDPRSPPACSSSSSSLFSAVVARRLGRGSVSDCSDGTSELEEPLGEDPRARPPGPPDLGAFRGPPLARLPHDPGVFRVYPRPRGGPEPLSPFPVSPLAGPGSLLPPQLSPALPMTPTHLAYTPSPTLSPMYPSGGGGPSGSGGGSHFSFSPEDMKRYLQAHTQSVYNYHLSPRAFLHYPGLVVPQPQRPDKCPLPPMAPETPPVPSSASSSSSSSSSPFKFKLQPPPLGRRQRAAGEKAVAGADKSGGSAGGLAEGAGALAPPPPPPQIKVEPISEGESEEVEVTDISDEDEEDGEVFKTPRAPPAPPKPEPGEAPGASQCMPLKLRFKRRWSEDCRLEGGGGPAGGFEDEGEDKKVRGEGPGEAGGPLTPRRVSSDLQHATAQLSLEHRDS
In short, it runs like this:
(§1)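 Pools of DNA-barcoded human transcription factors, expressed in yeast as GST fusions on glutathione beads and combined with a tag-only sample, were incubated with 200 nmole of a 16-mer random double-stranded DNA library. Incubation took 30 min at room temperature in Tris/NaCl/DTT/glycerol buffer and was followed by washing, 0.1% formaldehyde crosslinking, proximity ligation (BsaI/T4 ligase, 1 h, 37 °C), PCR amplification and sequencing on an Illumina NextSeq500. Binding signal is the ratio of a hexamer's read frequency for a factor to its frequency for the tag-only sample.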

Assay [2] has as its target T2, ETV3L (Homo sapiens, UniProt Q6ZN32 1-361).
T2 sequence: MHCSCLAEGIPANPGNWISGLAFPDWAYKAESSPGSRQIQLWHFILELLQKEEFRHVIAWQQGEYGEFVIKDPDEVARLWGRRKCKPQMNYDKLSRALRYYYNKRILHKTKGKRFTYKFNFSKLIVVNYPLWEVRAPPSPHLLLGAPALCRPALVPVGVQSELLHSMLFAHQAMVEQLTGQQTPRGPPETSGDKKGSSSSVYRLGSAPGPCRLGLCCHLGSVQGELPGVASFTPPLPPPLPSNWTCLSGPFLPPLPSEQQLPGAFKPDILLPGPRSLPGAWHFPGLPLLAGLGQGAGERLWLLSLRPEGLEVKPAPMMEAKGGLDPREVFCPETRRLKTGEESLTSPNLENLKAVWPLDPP
In short, it runs like this:
as §1

Assay [3] concerns the target T3, ETS2 (Homo sapiens, UniProt P15036 1-469).
T3 sequence: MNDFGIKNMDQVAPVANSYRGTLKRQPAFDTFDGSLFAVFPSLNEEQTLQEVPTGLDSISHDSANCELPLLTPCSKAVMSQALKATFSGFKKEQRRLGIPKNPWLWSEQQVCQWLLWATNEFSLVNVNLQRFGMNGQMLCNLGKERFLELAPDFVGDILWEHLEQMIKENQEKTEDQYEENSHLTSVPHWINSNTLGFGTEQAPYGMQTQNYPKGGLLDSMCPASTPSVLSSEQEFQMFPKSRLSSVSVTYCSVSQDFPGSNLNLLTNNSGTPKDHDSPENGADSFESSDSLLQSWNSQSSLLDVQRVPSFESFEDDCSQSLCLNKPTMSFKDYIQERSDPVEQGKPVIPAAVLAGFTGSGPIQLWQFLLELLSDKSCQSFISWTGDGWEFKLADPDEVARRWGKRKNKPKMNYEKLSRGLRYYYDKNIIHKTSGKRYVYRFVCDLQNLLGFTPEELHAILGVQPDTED
In short, it runs like this:
as §1

Assay [4] deals with T4, SPDEF (Homo sapiens, UniProt O95238 1-335).
T4 sequence: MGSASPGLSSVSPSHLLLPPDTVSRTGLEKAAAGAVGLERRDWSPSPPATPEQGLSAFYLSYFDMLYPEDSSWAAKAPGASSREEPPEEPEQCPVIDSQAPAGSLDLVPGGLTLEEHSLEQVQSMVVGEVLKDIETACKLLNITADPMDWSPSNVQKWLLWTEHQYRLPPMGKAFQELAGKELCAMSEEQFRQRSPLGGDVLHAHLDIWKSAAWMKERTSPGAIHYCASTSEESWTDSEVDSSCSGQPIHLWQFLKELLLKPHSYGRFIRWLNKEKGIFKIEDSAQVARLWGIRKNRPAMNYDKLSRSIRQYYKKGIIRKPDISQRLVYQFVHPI
An outline of the steps: as §1

The target of assay [5] is T5, ETV7 (Homo sapiens, UniProt Q9Y603 1-341).
T5 sequence: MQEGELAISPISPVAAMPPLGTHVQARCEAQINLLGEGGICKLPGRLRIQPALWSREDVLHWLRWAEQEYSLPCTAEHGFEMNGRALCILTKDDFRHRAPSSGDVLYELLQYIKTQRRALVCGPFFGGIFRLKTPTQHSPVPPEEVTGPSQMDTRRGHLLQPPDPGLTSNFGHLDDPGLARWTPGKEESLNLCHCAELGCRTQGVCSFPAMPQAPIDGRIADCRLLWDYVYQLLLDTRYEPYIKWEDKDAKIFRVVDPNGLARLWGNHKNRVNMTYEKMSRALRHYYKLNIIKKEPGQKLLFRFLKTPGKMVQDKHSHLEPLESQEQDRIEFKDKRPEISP
In short, it runs like this:
as §1

Assay [6] deals with ETV6 (Homo sapiens, UniProt P41212 1-452). In short, it runs like this:
as §1

The target in assay [7] is T6, ELF5 (Homo sapiens, UniProt Q9UKW6-2 1-255).
T6 sequence: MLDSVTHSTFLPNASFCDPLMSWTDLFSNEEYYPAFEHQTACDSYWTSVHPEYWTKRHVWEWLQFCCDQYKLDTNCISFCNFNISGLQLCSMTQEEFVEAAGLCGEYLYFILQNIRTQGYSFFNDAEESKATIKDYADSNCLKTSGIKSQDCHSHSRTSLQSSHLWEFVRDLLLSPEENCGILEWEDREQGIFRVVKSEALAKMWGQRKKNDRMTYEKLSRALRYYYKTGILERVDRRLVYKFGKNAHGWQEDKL
An outline of the steps:
as §1

The target in assay [8] is T7, ETV3 (Homo sapiens, UniProt P41162-2 1-143).
T7 sequence: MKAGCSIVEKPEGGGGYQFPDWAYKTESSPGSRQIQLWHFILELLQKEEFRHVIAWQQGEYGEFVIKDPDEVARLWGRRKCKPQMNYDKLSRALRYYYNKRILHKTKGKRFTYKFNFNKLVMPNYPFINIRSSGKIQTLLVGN
An outline of the steps:
as §1

ETV6, sequence (P41212 whole entry): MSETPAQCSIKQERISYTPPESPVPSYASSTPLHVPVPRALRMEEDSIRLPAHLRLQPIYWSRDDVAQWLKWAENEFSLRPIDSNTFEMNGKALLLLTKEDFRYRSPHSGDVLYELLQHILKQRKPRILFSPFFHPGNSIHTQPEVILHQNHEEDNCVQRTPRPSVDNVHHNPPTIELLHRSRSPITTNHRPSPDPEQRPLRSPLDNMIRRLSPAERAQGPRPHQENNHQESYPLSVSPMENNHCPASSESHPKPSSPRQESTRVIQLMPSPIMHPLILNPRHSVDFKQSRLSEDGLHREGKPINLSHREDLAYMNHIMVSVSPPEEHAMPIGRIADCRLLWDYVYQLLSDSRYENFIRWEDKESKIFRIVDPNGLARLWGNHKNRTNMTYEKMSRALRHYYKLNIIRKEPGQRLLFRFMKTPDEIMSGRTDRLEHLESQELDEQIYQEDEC

Regarding CTCGGT, the binding signal is 1.14 fold enrichment (6-mer frequency, TF over GST control) in assay [1]; 1.12 fold enrichment (6-mer frequency, TF over GST control) in assay [2]; 1.11 fold enrichment (6-mer frequency, TF over GST control) in assay [3]; 1.02 fold enrichment (6-mer frequency, TF over GST control) in assay [4]; 1.05 fold enrichment (6-mer frequency, TF over GST control) in assay [5]; 1.08 fold enrichment (6-mer frequency, TF over GST control) in assay [6].

As to ATGCTG, the binding signal is 1.16 fold enrichment (6-mer frequency, TF over GST control) in assay [1]; 1.13 fold enrichment (6-mer frequency, TF over GST control) in assay [2]; 1.18 fold enrichment (6-mer frequency, TF over GST control) in assay [3]; 1.11 fold enrichment (6-mer frequency, TF over GST control) in assay [4]; 1 fold enrichment (6-mer frequency, TF over GST control) in assay [7]; 1.09 fold enrichment (6-mer frequency, TF over GST control) in assay [8]. In assay [6], the binding signal was 1.08 fold enrichment (6-mer frequency, TF over GST control).

On to TAATCG, for which the binding signal in assay [1] is 1.06 fold enrichment (6-mer frequency, TF over GST control); in assay [2], 1.09 fold enrichment (6-mer frequency, TF over GST control); in assay [3] it was 1.08 fold enrichment (6-mer frequency, TF over GST control); in assay [4], 1.05 fold enrichment (6-mer frequency, TF over GST control); in assay [7], 1.05 fold enrichment (6-mer frequency, TF over GST control); in assay [6] it was 1.05 fold enrichment (6-mer frequency, TF over GST control).

CAACGC: the binding signal in assay [1] was 1.05 fold enrichment (6-mer frequency, TF over GST control); in assay [2], 1.07 fold enrichment (6-mer frequency, TF over GST control); in assay [3] it was 1.07 fold enrichment (6-mer frequency, TF over GST control); in assay [4] it was 1.08 fold enrichment (6-mer frequency, TF over GST control); in assay [5], 1.09 fold enrichment (6-mer frequency, TF over GST control); in assay [6], 1.03 fold enrichment (6-mer frequency, TF over GST control).

Regarding GCTCAG, the binding signal in assay [1] is 1.18 fold enrichment (6-mer frequency, TF over GST control); in assay [2], 1.16 fold enrichment (6-mer frequency, TF over GST control); in assay [3] it was 1.06 fold enrichment (6-mer frequency, TF over GST control); in assay [4], 1.09 fold enrichment (6-mer frequency, TF over GST control); in assay [7], 1.01 fold enrichment (6-mer frequency, TF over GST control); in assay [8] it was 1.1 fold enrichment (6-mer frequency, TF over GST control). For the same sequence, the binding signal in assay [6] is 1.13 fold enrichment (6-mer frequency, TF over GST control).

Consider CCAAAC, for which the binding signal was 1.08 fold enrichment (6-mer frequency, TF over GST control) in assay [1]; 1.12 fold enrichment (6-mer frequency, TF over GST control) in assay [2]; 1.1 fold enrichment (6-mer frequency, TF over GST control) in assay [3]; 1.11 fold enrichment (6-mer frequency, TF over GST control) in assay [4]; 1.09 fold enrichment (6-mer frequency, TF over GST control) in assay [7]; 1.11 fold enrichment (6-mer frequency, TF over GST control) in assay [8]. Moreover, the binding signal in assay [6] was 1.07 fold enrichment (6-mer frequency, TF over GST control).

For CGCTAG, the binding signal in assay [1] is 1.08 fold enrichment (6-mer frequency, TF over GST control); in assay [2] it was 1.06 fold enrichment (6-mer frequency, TF over GST control); in assay [3], 1.03 fold enrichment (6-mer frequency, TF over GST control); in assay [4], 1.08 fold enrichment (6-mer frequency, TF over GST control); in assay [7], 1.05 fold enrichment (6-mer frequency, TF over GST control); in assay [6] it was 1.04 fold enrichment (6-mer frequency, TF over GST control).
